IL1B secr inh = inflammasome signaling inhibition, IL-1 beta readout; THP-1 LPS/ATP IL-1B secretion, AlphaLISA, 16 h; active compounds read low; 360,000 tested, 4.7% active; activity change, % at 57.5 µM; AID 743279; in the data active = activity change below about -50%; inconclusive = mostly about -30% to -49%
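Secreted IL-1B measured by AlphaLISA bead assay after 16 h compound exposure of THP-1 cells; compounds (final up to 57.5 uM) added 1 h before LPS (250 ng/mL) and ATP (1.25 mM) stimulation; lower signal means less secretion.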
HT1080 IDH1KD tx = kills HT-1080 cells with IDH1 knockdown. HT-1080 IDH1 knockdown viability, ATP luminescence, 48 h. Potency, µM (highest dose often 46.1 µM), hits mostly cytotoxic. 360,000 tested, 2% active. AID 686971
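Using the IDH1-knockdown HT-1080 line run in the same batch and compound series as the NT line, viability after 48 h at 37 °C was determined by CellTiter-Glo luminescence and expressed as % activity.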
DT40 TDP1 CPT = DT40-hTDP1 cell growth loss with CPT | chicken DT40 Tdp1-/-;hTDP1 cells + 20 nM CPT, ATP luminescence, 48 h | Potency, µM (top dose mostly 46.2 µM), most hits filed as inhibitors | 420,000 tested, 12% active; also: nearly all actives have a fitted effect of over 55% in size
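Chicken DT40 Tdp1-/- cells complemented with human TDP1, 400 cells/well, exposed to compounds plus 20 nM camptothecin for at least 48 h at 37 C; viability read as ATP content by CellTiter-Glo luminescence.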
DT40 TDP1 no CPT = qHTS for Inhibitors of human tyrosyl-DNA phosphodiesterase 1 (TDP1): qHTS in cells in absence of CPT; DT40 Tdp1-/- hTDP1 cells, no CPT, ATP luminescence, 48 h; Potency, µM (highest dose often 46.2 µM), hits mostly inhibitors; 420,000 tested, 15% active; AID 686978, 2013; also: nearly all actives have a fitted effect of over 55% in size
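Readout: luminescence from CellTiter-Glo after 30 min in the dark at RT. Cells: DT40 Tdp1-/- with stable hTDP1, 400/well. Exposure: compounds alone, ≥48 hr, 37 °C.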
HT1080NT lethal = kills 2HG-producing HT-1080-NT fibrosarcoma cells; HT-1080-NT fibrosarcoma viability, CellTiter-Glo ATP luminescence, 48 h; Potency, µM (doses to about 46.1 µM), usual class: cytotoxic; 360,000 tested, 1.6% active; AID 686970;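 also: NT is the 2HG producing partner of a matched IDH1 knockdown line; nearly all actives have a fitted effect of over 55% in size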
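750 cells/well, RPMI + 5% FBS; 2 h settle, compound pin-transfer, 48 h at 37 degrees C. CellTiter-Glo 10 min RT, luminescence. Normalized to DMSO and media-only wells.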
Hits are given with their value; . = inactive; ? = inconclusive; / = no result given; [ ] = dose if it differs, or a comment. Most compounds without a hit are left out; they make up all but 19% or so of the library. Unless noted, calls follow the shape of the dose curve; as a rule, active = well fitted curve in the direction sought with a large enough effect; inconclusive = small, poorly fitted or top-dose-only effect, or another doubt; inactive = no such curve, though single readings can be large; an effect the other way counts as inactive or inconclusive.

SMILES	IL1B secr inh	HT1080 IDH1KD tx	DT40 TDP1 CPT	DT40 TDP1 no CPT	HT1080NT lethal
Cn1c(=O)c2c(nc(N3CCOCC3)n2Cc2cccc(Br)c2)n(C)c1=O	/	/	9.2µM	5.8µM	/
COc1ccc(C(=O)c2ccc(Cl)cc2)c2ccccc12	.	.	?	?	.
CC1CCN(S(=O)(=O)c2ccc3nc(Nc4cccc(F)c4)ccc3c2)CC1	/	/	21µM	21µM	/
CC1C(=O)Nc2ccccc2N1C(=O)c1ccc(O)cc1 (stereo unspecified)	.	.	.	.	.
O=C1NC(=Nc2ccc(O)cc2)S/C1=C\C=C\c1ccco1	.	1.46µM	0.82µM	0.731µM	1.3µM
O=C(CCCCCCN1C(=O)c2ccccc2C1=O)N1CCC(c2ccccc2)C1 (stereo unspecified)	.	.	?	?	.
CC(C)(C)OC(=O)CC[C@@H](C(=O)N1CCN(C(=O)OC(C)(C)C)CC1)n1cc(C(CO)NC(=O)OC(C)(C)C)nn1 (stereo partly specified)	.	.	.	.	.
CC(C)(C)c1nc(CN2CCOCC2)ccc1O	.	.	.	.	.
O=C1NC(=Nc2ccc(F)cc2)SC1Cc1ccc(F)cc1 (stereo unspecified)	?	.	?	?	.
Cc1nc(NC(C)c2ccccc2)c2oc3ccccc3c2n1 (stereo unspecified)	.	?	21µM	10µM	.
Cc1cc(C)cc(NS(=O)(=O)c2ccc3[nH]cc(C(=O)NCCc4ccccc4)c(=O)c3c2)c1	/	/	?	16.4µM	/
Cc1ccc(Cl)cc1NC(=S)N1CCC(c2ccccc2)C1 (stereo unspecified)	.	.	.	?	.
O=C(Nc1cccc(F)c1)C1CCCN(S(=O)(=O)c2ccccc2)C1 (stereo unspecified)	.	.	18.4µM	?	.
O=C(CN1C(=O)COc2ccc(S(=O)(=O)N3CCCCC3)cc21)NCCc1ccc(Cl)cc1	/	/	?	18µM	/
CO[C@@H]1[C@@H](OC)[C@H](C)[C@@](O)(CC(=O)O)O[C@H]1[C@H](C)[C@H]1O[C@@]2(CC[C@@](C)([C@H]3CC[C@@](C)([C@@H]4O[C@@H]([C@H]5O[C@](C)(O)[C@H](C)C[C@@H]5C)C[C@@H]4OC4C[C@H](OC)[C@@H](OC)[C@H](C)O4)O3)O2)C[C@H](O)[C@H]1C (stereo partly specified)	/	/	0.596µM	0.335µM	/
O=C(Nc1cccc2c1CCCC2)c1cc(C2CCCCN2C(=O)c2cccs2)on1 (stereo unspecified)	.	?	8.2µM	8.2µM	?
Cc1ccc(S(=O)(=O)NC[C@H]2O[C@@H](n3ccc(N)nc3=O)[C@H](O)[C@@H]2O)s1	.	.	.	.	.
CCN(CC)c1ccc(S(=O)(=O)N2CCCCC2)cc1NC(=O)C1CSC2(C)CCC(=O)N12 (stereo unspecified)	-50	.	?	9.2µM	.
Cc1cc(Cl)c(C(=O)Nc2cccc(C(F)(F)F)c2)c(C)n1	-53.7	.	.	.	.
C[C@H]1CN([C@@H](C)CO)C(=O)c2cc(Br)cnc2O[C@@H]1CN(C)C(=O)CN(C)C	.	.	.	.	.
CCOC(=O)C1=C(C)N=c2s/c(=C\c3cccn3C)c(=O)n2C1c1cccc(OC)c1OC (stereo unspecified)	.	.	?	20.6µM	.
CC1=NN(C(=O)Cn2nc([N+](=O)[O-])cc2C)C(O)(C(F)(F)F)C1 (stereo unspecified)	.	.	.	.	.
CCN(CC)CCNC(=O)c1ccc(NC(=O)c2cccc(S(=O)(=O)N3CCc4ccccc43)c2)cc1	-85	?	?	?	?
COc1cc(C(=O)Nc2cccc(NC(=O)c3cccs3)c2)cc(OC)c1OC	.	.	21µM	21µM	.
CN1CCN(c2ccc(CNC(=O)C3Cc4c(-c5ccccc5Oc5ccccc5)ccnc4O3)cc2)CC1 (stereo unspecified)	?	21µM	?	?	?
SMILES	IL1B secr inh	HT1080 IDH1KD tx	DT40 TDP1 CPT	DT40 TDP1 no CPT	HT1080NT lethal
O=C(O)c1c2c(nc3ccccc13)CCCC2	/	/	.	.	/
CC(C)(C)Nc1nc(OCC#N)nc(N2CCCCC2)n1	.	.	.	?	.
O=C(Nc1ncc(Cc2ccc(Cl)cc2)s1)c1ccc2c(c1)CC(c1ccccc1)OC2=O (stereo unspecified)	/	/	4.6µM	7.3µM	/
COc1ccc(C(=O)NCC(=O)c2ccccc2)cc1	.	.	.	.	.
CN(C(=O)C1CCN(S(=O)(=O)c2cccs2)CC1)C1CCCCC1	.	.[9.24 µM]	.	.	.
COc1ccc(C(=O)c2[nH]c(N)c(C(=O)NCCc3c[nH]c4ccccc34)c2-c2ccccc2Br)cc1	.	?	13µM	?	?

Screens: PubChem, National Center for Advancing Translational Sciences (NCATS)
